The whole screen tested about 1,500 compounds, of which about 390 (26%) were called active. How the calls were made is not given here. Only a sample is shown. Measured potencies and affinities stand elsewhere.
target: Histone-lysine N-methyltransferase NSD2 (Homo sapiens) (UniProt O96028); assay: NSD2 methyltransferase inhibitors, dose response, biochemical, AlphaScreen, cherry-picked samples (AID 1053173); conditions: NSD2 H4 peptide methylation, 120 min; series mostly up to 10 µM
Sequence (O96028 whole entry, looked up): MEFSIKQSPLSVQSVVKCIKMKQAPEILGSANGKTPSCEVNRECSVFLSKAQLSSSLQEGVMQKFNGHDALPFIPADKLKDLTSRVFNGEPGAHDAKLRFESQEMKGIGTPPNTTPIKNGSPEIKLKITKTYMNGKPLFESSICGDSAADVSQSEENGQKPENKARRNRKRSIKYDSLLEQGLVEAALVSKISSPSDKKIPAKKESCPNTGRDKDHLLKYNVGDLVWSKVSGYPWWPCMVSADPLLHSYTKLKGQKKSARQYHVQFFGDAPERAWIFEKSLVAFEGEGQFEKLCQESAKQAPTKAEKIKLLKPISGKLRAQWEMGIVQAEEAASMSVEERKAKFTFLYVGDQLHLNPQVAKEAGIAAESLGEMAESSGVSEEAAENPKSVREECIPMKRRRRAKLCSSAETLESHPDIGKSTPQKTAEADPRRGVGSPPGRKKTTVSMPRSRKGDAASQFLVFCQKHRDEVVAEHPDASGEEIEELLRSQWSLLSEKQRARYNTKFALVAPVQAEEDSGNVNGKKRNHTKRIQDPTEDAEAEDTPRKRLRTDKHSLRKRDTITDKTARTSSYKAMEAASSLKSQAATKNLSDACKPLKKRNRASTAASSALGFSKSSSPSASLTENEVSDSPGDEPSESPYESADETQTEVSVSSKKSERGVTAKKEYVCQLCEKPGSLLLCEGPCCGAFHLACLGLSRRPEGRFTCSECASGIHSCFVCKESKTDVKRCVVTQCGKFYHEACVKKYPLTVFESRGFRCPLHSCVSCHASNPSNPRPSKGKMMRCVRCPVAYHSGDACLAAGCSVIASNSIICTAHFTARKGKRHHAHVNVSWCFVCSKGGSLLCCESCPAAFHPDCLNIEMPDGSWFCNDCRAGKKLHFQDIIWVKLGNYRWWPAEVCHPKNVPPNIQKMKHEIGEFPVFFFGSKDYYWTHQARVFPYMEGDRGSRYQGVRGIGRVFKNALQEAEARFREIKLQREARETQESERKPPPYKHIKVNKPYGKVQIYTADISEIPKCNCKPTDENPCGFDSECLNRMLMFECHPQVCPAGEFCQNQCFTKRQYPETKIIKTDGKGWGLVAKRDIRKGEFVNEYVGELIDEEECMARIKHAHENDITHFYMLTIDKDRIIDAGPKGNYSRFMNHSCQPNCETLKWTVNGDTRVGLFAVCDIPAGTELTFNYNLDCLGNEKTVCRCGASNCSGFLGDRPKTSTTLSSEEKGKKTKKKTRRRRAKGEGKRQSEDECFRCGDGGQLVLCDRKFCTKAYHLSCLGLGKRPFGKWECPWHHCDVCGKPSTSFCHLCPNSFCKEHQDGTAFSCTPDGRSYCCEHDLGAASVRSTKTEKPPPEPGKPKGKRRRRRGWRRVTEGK

outcome, inactive:
CN1C(=O)C(=O)/C(=C(/O)c2ccccc2)C1c1ccccc1 (stereo not drawn)
CCn1c(SC(=O)NC2CCCCC2)nnc1-c1cccs1
Cc1cc(C)c(NC(=O)C2CC(=O)N(c3ccc4c(c3)OCCO4)C2)c(C)c1 (stereo not drawn)
Cc1cc(C)nc(N2CCC(C(=O)N(C)CCc3ccccc3)CC2)n1
C/[N+]([O-])=C1\Cc2ccccc2C1=O
O=C(CN(C(=O)c1csnn1)c1cccc2ccccc12)NCc1ccccc1
Cc1cc(C(=O)COC(=O)c2n[nH]c3ccccc23)c(C)n1C
O=C(NCCCn1ccnc1)C1CCN(S(=O)(=O)c2ccc(F)cc2)CC1
CC(=O)Nc1ccc(S(=O)(=O)NCCSCc2ccc(Cl)cc2Cl)cc1
CC(C)NCC#CCOc1ccc(Cl)cc1
COC(=O)c1ccc(-n2nnnc2SCC(=O)NCc2cccc(C(=O)O)c2)cc1
O=C(NCc1ccco1)c1scc2c1OCCO2
CC(C)(C)NC(=O)C(c1ccco1)N(C(=O)Cn1nnc(-c2ccc(F)cc2)n1)c1ccccc1F (stereo not drawn)
O=C(c1ccccc1)c1cc2ccccc2oc1=O
Cc1cc(=O)oc(C)c1C(=O)OCC(=O)c1ccccc1
COc1ccc(N2CCOCC2)c(NC(=O)c2ccc3c(c2)OCO3)c1
CCC1Cc2c(nc(N)c3c(N)nc(N4CCOCC4)c(C#N)c23)O1 (stereo not drawn)
CCOc1cc2c(C#N)c(N3CCOCC3)nc(N)c2c(N)n1
CC(C)n1c(NCc2nc3ccccc3n2C)nc2ccccc21
CCc1ccc(N2C(=O)C3C(C2=O)N2CCCN2C3c2ccccc2)cc1 (stereo not drawn)
COc1cc(/C=C2\C(=O)ON=C2c2ccccc2)cc(Cl)c1O
O=C1C(=Cc2ccco2)CCC1=Cc1ccco1
COc1ccc(CNC(=O)CCCN2C(=O)NC3(CCCC3)C2=O)cc1
COc1ccc(NC(=O)Cn2nnc(C(=O)NCCc3ccc(OC)c(OC)c3)c2N)cc1
Cc1ccc(S(=O)(=O)N2CCCCC2CCNC(=O)C(=O)Nc2ccccc2F)cc1 (stereo not drawn)
CC(=O)N(C)c1ccc(N=Nc2c(C)[nH]n(C(N)=S)c2=O)cc1
COC(=O)[C@H](Cc1ccccc1)NC(=O)Nc1ccc(S(N)(=O)=O)cc1
CCCCNC1=CC(=O)C(=O)c2ccccc21
O=C(CSc1nc(SCC(=O)NCc2ccccc2)n(-c2ccccc2)n1)NCc1ccccc1
NS(=O)(=O)c1ccc(N/N=C/c2ccncc2)cc1
COc1ccc(C(=O)Nc2c3c(nn2-c2ccc(Cl)cc2)CS(=O)(=O)C3)cc1
CC(=O)N1C2CCCCC2S[C@H]2CCCCC21 (stereo partly drawn)
O=C(NCc1ccco1)Nc1cccc([N+](=O)[O-])c1
CCCCc1nc2cc(C(=O)N3CCC(O)CC3)ccc2o1
O=C(NC(c1ccc(Cl)cc1)c1cc(Cl)c2cccnc2c1O)c1cccnc1 (stereo not drawn)
Cn1c(=O)c(-c2ccccc2)nc2ccccc21
CCCn1c(C)nc2c(c1=O)c1nc3ccccc3nc1n2-c1ccccc1
CC(=O)Nc1ccc(N(C(=O)CNC(=O)c2ccco2)C(C(=O)NCC2CCCO2)c2ccccc2)cc1 (stereo not drawn)
CCN(CC)S(=O)(=O)c1cccc(-c2nnc(SCCCC(=O)c3ccc(F)cc3)o2)c1
Cc1[nH]n(-c2ccccc2)c(=O)c1N=Nc1ccccc1C(=O)N1CCCCC1
CC1(C)Cc2c(c(-c3ccco3)[nH]c(=O)c2C#N)CS1
CCc1ccc(-c2cc(C)no2)cc1S(=O)(=O)N1CCN(c2ccc(F)cc2)CC1
COc1ccc(NC(=O)CC2C(=O)NCCN2C(=O)c2ccc(N(C)C)cc2)cc1 (stereo not drawn)
Cc1cc(NC(=O)CSc2nc3ccccc3cc2C#N)no1
O=C(Nc1ccc(O)cc1)C1CC=CCC1 (stereo not drawn)
CC1CN(Cc2nc3c(c(=O)n(C)c(=O)n3C)n2CCCc2ccccc2)CC(C)O1 (stereo not drawn)
O=C(OCc1cccc2ccccc12)C1CC(=O)N(c2ccccc2)C1 (stereo not drawn)
COc1cccc2c1N1C(=O)c3c(C(=O)O)cccc3C1CC2(C)C (stereo not drawn)
COc1ccc(C2C(C(=O)c3ccco3)=C(O)C(=O)N2CC2CCCO2)cc1OC (stereo not drawn)
CCOC(=O)c1c(NC(=O)COC)sc2c1CCCC2
CCN(C(=S)Nc1ccc(C(C)=O)cc1)C1CCCCC1
CC1CN(Cc2cc(=O)n3ccsc3n2)CC(C)O1 (stereo not drawn)
COCCn1c(N)c(N(Cc2ccccc2)C(=O)c2cc(=O)[nH]c3ccccc23)c(=O)[nH]c1=O
CC(C)CN(C(=O)COC(=O)c1ccc([N+](=O)[O-])s1)c1c(N)n(Cc2ccccc2)c(=O)[nH]c1=O
CCn1c(SCC(=O)N2CCCCC2)nc2c1c(=O)n(C)c(=O)n2C
CCOC(=O)C1=C(C)N(C)C(=S)NC1c1ccccc1Cl (stereo not drawn)
COc1cc(/C=C2\SC(N)=NC2=O)cc(Cl)c1O
O=C(CCc1nnc(-c2ccccc2)o1)NCc1cc(F)ccc1F
CCNC(=O)C1CCCN(C(=O)c2ccccc2OC(F)(F)F)CC1 (stereo not drawn)
Cc1ccccc1N1CC(C(=O)Nc2ccc(S(=O)(=O)N3CCOCC3)cc2)CC1=O (stereo not drawn)
O=C(CN1CCOCCOCCN(CC(=O)Nc2ccccc2)CCOCC1)Nc1ccccc1
Cc1ccc(S(=O)(=O)c2ccc(Cl)cc2)cc1S(=O)(=O)N1CCOCC1
COc1ccc(NS(=O)(=O)c2cc(NC(=O)COc3ccccc3)ccc2N2CCOCC2)cc1
Cc1ccc(/C=N/NC(=O)c2cc3ccccc3cc2O)o1
CCN(Cc1ccccc1)Cc1c(C)[nH]c2c(C)c(C)ccc2c1=O
CCCc1cc(=O)n(-c2nc3ccccc3s2)[nH]1
CC1(C)Cc2c(c(-c3ccco3)[nH]c(=O)c2C#N)CO1
O=C(CSc1nc(-c2ccccc2)c(-c2ccccc2)o1)N1CCCCC1
CCOC(=O)c1ccc(N=c2scc(C)n2CC)cc1
CC1(C)CC(N=C2C=CC3=NC45CCCCC4CC4=C(CCCC4)N5C3=C2)CC(C)(C)N1 (stereo not drawn)
COc1ccc(N=c2scc(C)n2CCCN2CCCC2=O)cc1
CCOC(=O)Nc1ccc(=O)n(Cc2c(Cl)cccc2Cl)c1
CN(C(=S)NC(=O)C1(C)CC1(Cl)Cl)c1ccccc1 (stereo not drawn)
O=C(NNC(=O)c1ccc(Cl)nc1)c1ccc(Br)cc1
Oc1ccc(/C=N/N2CCOCC2)c(O)c1O
Nc1cc(=O)[nH]c(SCC(=O)Nc2ccc(Cl)c(Cl)c2)n1
Cc1ccc(NC(=S)N2CCC(NC(=O)c3ccc(F)cc3)CC2)cc1
COCC(C)n1c(SCC(=O)NC2CCCCC2C)nc2ccccc2c1=O (stereo not drawn)
Cc1cccc(-n2c(Cn3nc(C)c([N+](=O)[O-])c3C)n[nH]c2=S)c1
Cc1csc(SCC(=O)Nc2ccc3c(c2)OCCO3)n1
COC(=O)c1ccccc1-c1ccc(C(c2c(C)[nH][nH]c2=O)c2c(C)[nH][nH]c2=O)o1
Cc1[nH][nH]c(=O)c1C(c1ccc(-c2ccc(C(=O)O)cc2)o1)c1c(C)[nH][nH]c1=O
Cc1cccc(C(=O)NCc2nnc(SCC(=O)Nc3nnc(C)s3)n2C)c1
O=c1c2cnn(-c3ccccc3)c2nc(-c2ccco2)n1-c1ccccc1
Cc1ccc(S(=O)(=O)NC(C(=O)N2CCN(S(=O)(=O)c3cccc(F)c3)CC2)C(C)C)cc1 (stereo not drawn)
COc1ccccc1OCC(=O)Nc1ccc(S(=O)(=O)N2CCCC2)cc1
Cc1ccccc1NCC(=O)Nc1cc(S(=O)(=O)N2CCCCC2)ccc1C
Cc1ccc(S(=O)(=O)N(C)CC(=O)NCCCn2ccnc2)cc1
CN(c1ccccc1)c1ncnc2c1ncn2C
COc1ccc2c(c1)Cc1sc(NC(C)=O)nc1-2
Cc1nn(-c2ccccn2)c2c1C(=O)C(Br)CC2 (stereo not drawn)
CC(=O)c1ccc(N(CC(=O)NCCc2ccccc2)C(=O)c2csnn2)cc1
O=C(OCc1ccc([N+](=O)[O-])cc1)c1cc(=O)c2ccccc2o1
COc1ccccc1N(CC(=O)NCC1CCCO1)C(=O)CNS(=O)(=O)c1ccc(C)cc1 (stereo not drawn)
O=C1c2ccccc2C(=O)N1CCC(c1ccc(F)cc1)c1ccco1 (stereo not drawn)
COc1ccc(Cc2nnc(NC(=O)C3CC(=O)N(c4ccc(OC)cc4)C3)s2)cc1 (stereo not drawn)
O=C(CN(C(=O)c1csnn1)c1ccc(F)c(Cl)c1)NC1CCCCC1
Cc1nc(N)sc1-c1nnc(SCC(=O)Nc2ccccc2C(F)(F)F)n1C
CC(C)(C)NC(=O)COC(=O)c1ccc2c(c1)C(=O)N(Cc1ccco1)C2=O
CC1=NN(c2ccccc2)C(=O)/C1=C/N(C)C
Cn1c(=O)[nH]c(=O)c2c1nc(N/N=C/c1ccncc1)n2Cc1ccc(F)cc1
Cc1ccc(-c2csc3nc(CN(C)Cc4ccccc4)[nH]c(=O)c23)cc1
CCC(CC)c1nnc(NC(=O)CCS(=O)(=O)Cc2ccccc2)s1
CCCCn1cnc2c(=S)nc(N)[nH]c21
CCn1cc(/C=N\NC(=O)C2(C)CC2(Cl)Cl)c(C)n1 (stereo not drawn)
NNC(=O)c1nc(-c2ccccc2)cc(-c2ccccc2)n1
CC12CCC(C)(c3nc4ccccc4nc31)C2(C)C
Cc1cc(C)n(CCC(=O)N2CCN(S(=O)(=O)c3ccccc3)CC2)n1

— PubChem BioAssay AID1053173 (Broad Institute, 2014)
